ALOX15B inhib: blocks human 15-lipoxygenase 2 activity | purified 15hLO-2, xylenol orange hydroperoxide absorbance | actives 0.56% (n = 110,000) | Potency, µM (titrated, usually from 57.1 µM), most hits filed as inhibitors; note: nearly all actives have a fitted effect of over 60% in size
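Read-out: hydroperoxide product oxidises ferrous iron, measured as xylenol orange complex via the 573-to-405 nm absorbance ratio after 30 min. Reaction: 50 nM enzyme, 15 min compound preincubation, 45 uM arachidonic acid, 90 min RT, Hepes pH 7.5 with Triton X-100.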
12-hLO inh: blocks human 12-lipoxygenase activity; purified 12-hLO, xylenol orange hydroperoxide absorbance; Potency, µM (doses to about 57.1 µM), hits mostly inhibitors; actives 0.12% (n = 150,000); AID 1452; note: nearly all actives have a fitted effect of over 55% in size
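Hydroperoxide formation by human 12-lipoxygenase from 40 uM arachidonic acid was followed colorimetrically via ferric-xylenol orange complex, using the 573/405 nm absorbance ratio. Enzyme concentration was 150 nM, with 30 min reaction at room temperature.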
IMPase inh: cell-permeable inhibitors of inositol monophosphatase (IMPase); P97697; CHO-M1 cells, IP1 accumulation, HTRF TR-FRET ratio; inhibition (IP1 accumulation), % at 46.1 µM; 120,000 tested, under 10 active; active = well fitted curve in the direction sought with a large enough effect in the signal ratio, not every such curve was filed as active; inconclusive = small, poorly fitted or top-dose-only effect, or a change in a side signal; inactive = no such curve, though single readings can be large or run the other way; the % refers to the signal ratio;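 note: cells stimulated with carbachol in lithium chloride buffer; higher means more IMPase inhibition seen as more IP1 and lower FRET ratio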
Target sequence (P97697 whole entry, looked up): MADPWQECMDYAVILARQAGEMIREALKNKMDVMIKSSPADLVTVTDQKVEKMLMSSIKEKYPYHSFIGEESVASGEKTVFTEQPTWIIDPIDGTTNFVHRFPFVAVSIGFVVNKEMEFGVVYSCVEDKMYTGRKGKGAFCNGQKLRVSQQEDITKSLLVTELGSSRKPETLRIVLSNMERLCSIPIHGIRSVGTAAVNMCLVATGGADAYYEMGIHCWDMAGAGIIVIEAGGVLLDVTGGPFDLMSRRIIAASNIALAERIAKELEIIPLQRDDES
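Measured: the HTRF emission ratio (665/620 nm) plus the 620 nm donor channel, each fitted to the Hill equation to give AC50. Cells were CHO-M1 given compounds up to 46 uM and a 30 min carbachol stimulation at 37C.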
Of the large screens only hits and unclear results are named; the others gave an inactive call. Shown is part of a subset that was picked to be rich in hits. Unless noted, calls come from the whole dose curve; as a rule, active = well fitted curve in the direction sought with a large enough effect; inconclusive = small, poorly fitted or top-dose-only effect, or another doubt; inactive = no such curve, though single readings can be large; an effect the other way counts as inactive or inconclusive.

O=C(NCCc1ccccc1)C(=O)NC1CCCCC1	none
O=C(Nc1ccc(Nc2ccccc2)cc1)C(Cl)Cl	none (no result: ALOX15B inhib, IMPase inh)
COc1ccc(NC(=O)C2OC3OC(C)(C)OC3C3OC(C)(C)OC23)cc1 (configuration not stated)	none
Nc1nc2c(s1)CCc1c-2cnn1-c1ccccc1	ALOX15B inhib 1µM, 12-hLO inh inconclusive
CC[n+]1c(/C=C2/C=C(C)CC(C)(C)C2)sc2ccc(OC)cc21	ALOX15B inhib 25µM
O=c1[nH]c2cc3c(cc2cc1C(c1nnnn1Cc1ccccc1)N1CCN2CCCC2C1)OCCO3 (configuration not stated)	none
O=[N+]([O-])c1ccc(N/N=C/c2c[nH]c3ccccc23)cc1	ALOX15B inhib inconclusive
CN(C)c1ccc(N2CN=C3SCC(=O)N3C2)cc1	ALOX15B inhib 15.8µM
Cc1ccc(-c2nnc(N3CCCCC3)c3ccccc23)cc1S(=O)(=O)N1CCN(C)CC1	none
CC(C)N(CCC(=O)c1ccc2ccccc2c1)Cc1ccccc1	ALOX15B inhib 13µM, 12-hLO inh inconclusive
O=C(/C=C1\NC2(CCCC2)Cc2ccccc21)C(=O)N/N=C/c1ccc(O)c(O)c1	12-hLO inh 0.89µM (no result: ALOX15B inhib, IMPase inh)
CCOc1cc2[nH]c(=O)n(CCC(=O)N3CCN(c4ccccc4OC)CC3)c(=O)c2cc1OCC	none
Cc1ccccc1-n1c(C)cc(/C=N/NC(=O)c2ccncc2)c1C	none
Nc1nc(-c2ccccc2)cc(N2CCCCC2)n1	none
S=C(NCCc1ccccc1)NC1CCCCCC1	ALOX15B inhib 25µM, 12-hLO inh inconclusive
CCN1CCN(c2nc3ccccc3nc2C(C#N)S(=O)(=O)c2ccc(C)cc2)CC1 (configuration not stated)	none
CCN(CC)c1ccc(/C=N/NC(=S)NCc2ccccc2)cc1	ALOX15B inhib inconclusive, 12-hLO inh 25.1µM
COc1cc2c(C=O)c3c4c(cc(OC)c(OC)c4c2cc1OC)CCN3C	ALOX15B inhib 32µM, 12-hLO inh inconclusive
Cn1c(=O)c(C(=O)CN2CCN(S(=O)(=O)c3ccccc3)CC2)c(N)n(Cc2ccccc2)c1=O	none (no result: ALOX15B inhib, IMPase inh)
CC1CC(=O)c2cnc(Nc3ccccc3)nc2C1 (configuration not stated)	none
CCC(=O)CCC(=O)c1ccc2ccccc2c1	none (no result: ALOX15B inhib, IMPase inh)
CCOc1cccc(CNc2ccc(O)cc2)c1OCc1ccc(Cl)cc1Cl	ALOX15B inhib 1.58µM, 12-hLO inh inconclusive
CC1CCN(c2ccc(NC(=S)NC(=O)c3ccc(-c4cccc([N+](=O)[O-])c4)o3)cc2)CC1	ALOX15B inhib inconclusive
O=C1S/C(=C/c2ccc(N3CCOCC3)o2)C(=O)N1Cc1c(F)cccc1Cl	ALOX15B inhib inconclusive
Nc1ncc(-c2nnnn2-c2ccc(Cl)cc2)c(-c2ccc(Cl)cc2)n1	none
COc1cc(/C=C2/C(=O)NN(c3cccc(F)c3)C2=O)ccc1OC(=O)c1ccco1	none (no result: ALOX15B inhib)
CC1=C/C(=C(/c2ccc(O)c(C)c2)c2ccccc2C(=O)O)C=CC1=O	none (no result: IMPase inh)
CCCSc1nc(C)c(-c2csc(C(C#N)=C3CCCC3)n2)cc1C#N	ALOX15B inhib 10µM, IMPase inh inconclusive
Cc1ccc(S(=O)(=O)C(C#N)c2nc3ccccc3nc2N2CCCC2)cc1 (configuration not stated)	ALOX15B inhib inconclusive, 12-hLO inh 28.2µM, IMPase inh inconclusive
Cn1cccc1/C=N/n1c(-c2ccc(C(C)(C)C)cc2)n[nH]c1=S	ALOX15B inhib 10µM, 12-hLO inh inconclusive
N#Cc1nc(Cc2ccccc2)oc1N1CCN(c2cccc(Cl)c2)CC1	IMPase inh inconclusive
NS(=O)(=O)c1ccc(NCc2nc3ccccc3[nH]2)cc1	none (no result: IMPase inh)
NS(=O)(=O)c1ccc(S(=O)(=O)N2CCCC2)cc1	none
COC(=O)CNC(=O)c1cccs1	none
Cc1ccc(-c2ccc(/C=C3\C(=O)ON=C3c3ccccc3)o2)c([N+](=O)[O-])c1	ALOX15B inhib 4µM
C[N+]1=C(/C=C/Nc2ccccc2Cl)C(C)(C)c2ccccc21	none (no result: ALOX15B inhib, IMPase inh)
O=c1[nH]c2cc(Cl)ccc2c(O)c1-c1ccc(Oc2ccccc2)cc1	IMPase inh inconclusive
C=Cc1c(C)c2cc3[nH]c(cc4nc(cc5nc(cc1[nH]2)C(C)=C5CCC(=O)O)C(CCC(=O)O)=C4C)c(C)c3C=C	ALOX15B inhib 20µM
Oc1ccccc1Oc1c(F)c(F)nc(N2CCCC2)c1F	none (no result: ALOX15B inhib, IMPase inh)
O=C1CSC2=NCN(c3ccc4c(c3)OCO4)CN12	none
Cc1cccc(N2CCN(C(=O)Cn3sc4nc(C)cc(C)c4c3=O)CC2C)c1 (configuration not stated)	ALOX15B inhib 1µM, 12-hLO inh inconclusive
Nc1cc(-c2ccccc2)ccc1O	ALOX15B inhib 13µM, 12-hLO inh inconclusive
Cc1ccccc1Nc1c(-c2cccnc2)nc2cccc(C)n12	none (no result: ALOX15B inhib, 12-hLO inh)
C=CCc1cccc(/C=N/n2c(C)nnc2C)c1O	none
O=C1S/C(=C\c2ccc(N3CCOCC3)o2)C(=O)N1Cc1c(F)cccc1Cl	ALOX15B inhib 6.31µM
COc1cccc(-n2c(SCC(=O)OC(C)C)nnc2-c2cccnc2)c1	none
CCOc1cc(/C=C2/C(=O)N(c3ccccc3)N=C2C)ccc1OC(=O)c1cccs1	ALOX15B inhib inconclusive
COc1ccc(CCN2C(=O)CC(N3CCOCC3)C2=O)cc1OC (configuration not stated)	none (no result: ALOX15B inhib)
COc1ccc(CCN2C(=O)CC(Nc3ccc(N4CCOCC4)cc3)C2=O)cc1OC (configuration not stated)	ALOX15B inhib 25.1µM, 12-hLO inh inconclusive
O=C(Cn1nnc(-c2ccccc2)n1)N/N=C/c1cc([N+](=O)[O-])c(Cl)cc1Cl	none (no result: ALOX15B inhib, IMPase inh)
CCC(=O)Nc1cc(-c2nn3c(C)nnc3s2)ccc1C	none
COc1cc2c(C)c3c4c(cc(OC)c(OC)c4c2cc1OC)CCN3C	none
OC1CCCN(C(=S)Nc2ccc(SC(F)F)cc2)C1 (configuration not stated)	none (no result: ALOX15B inhib)
Cc1ccc(-c2c(C#N)c(N)nc3c2CCCCC3)cc1	none
CCc1cc(-c2n[nH]c(=S)n2C(C)c2ccccc2)cs1 (configuration not stated)	12-hLO inh 16µM
O=C(/C=C/c1ccc(O)c(O)c1)OCCc1ccccc1	ALOX15B inhib 10µM, 12-hLO inh inconclusive (no result: IMPase inh)
COc1cc(C2NC(=O)NC(c3ccccc3)=C2C(C)=O)ccc1OCC(=O)O (configuration not stated)	none
O=C(COc1ccc(Cl)cc1Cl)NC(=S)N1CCCc2ccccc21	ALOX15B inhib inconclusive
N#C/C(=C\c1ccc(O)c(O)c1)C(=O)OCCc1cccs1	ALOX15B inhib 13µM, 12-hLO inh inconclusive
COc1ncnc2c1NC(=O)CS2	none
CNC(=S)NNC(=O)Cn1ccc(C)n1	none
O=C(CC1(O)C(=O)c2ccccc2C1=O)c1ccccc1	none (no result: ALOX15B inhib, IMPase inh)
Cc1scc(-c2n[nH]c(=S)n2C(C)c2ccccc2)c1C (configuration not stated)	none (no result: ALOX15B inhib, IMPase inh)
COc1ccccc1NC(=O)N1CCN(c2ccc(F)cc2)CC1	none (no result: ALOX15B inhib)
Cc1ccc(C(=O)Nc2cccc(-c3nc4ccccc4o3)c2)c(Cl)c1	none (no result: ALOX15B inhib, 12-hLO inh)
